{"source": "the supplement of paper PMC11732987", "about": "“Enantioselective OTUD7B fragment discovery through chemoproteomics screening and high-throughput optimisation” (Communications Chemistry, 2025)", "data": [{"compound": "OC1CN(Cc2sccc12)C(=O)CCl", "assay": "log2 ratio of Biotin-Ahx-Ub-VS probe labelling (compound/DMSO); higher = less target engagement, active = hit call of the paper (q ≤ 0.05, log2 ratio ≤ -1)", "conditions": "compound concentration: 50uM; treatment time: 3 h", "protocol": "(§1)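 Round 2 competitive ABPP in HEK293T lysate. Purified HTC-D2B compounds were tested at 50 and 200 µM for 3 h, followed by Biotin-Ahx-Ub-VS enrichment and diaPASEF LC-MS/MS. Values are the average log2 ratio (compound/DMSO) from an unpaired t-test (n=3 treated, n=26 DMSO).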", "values": [{"target": "USP10 (UniProt Q14694)", "sequence (Q14694 whole entry)": "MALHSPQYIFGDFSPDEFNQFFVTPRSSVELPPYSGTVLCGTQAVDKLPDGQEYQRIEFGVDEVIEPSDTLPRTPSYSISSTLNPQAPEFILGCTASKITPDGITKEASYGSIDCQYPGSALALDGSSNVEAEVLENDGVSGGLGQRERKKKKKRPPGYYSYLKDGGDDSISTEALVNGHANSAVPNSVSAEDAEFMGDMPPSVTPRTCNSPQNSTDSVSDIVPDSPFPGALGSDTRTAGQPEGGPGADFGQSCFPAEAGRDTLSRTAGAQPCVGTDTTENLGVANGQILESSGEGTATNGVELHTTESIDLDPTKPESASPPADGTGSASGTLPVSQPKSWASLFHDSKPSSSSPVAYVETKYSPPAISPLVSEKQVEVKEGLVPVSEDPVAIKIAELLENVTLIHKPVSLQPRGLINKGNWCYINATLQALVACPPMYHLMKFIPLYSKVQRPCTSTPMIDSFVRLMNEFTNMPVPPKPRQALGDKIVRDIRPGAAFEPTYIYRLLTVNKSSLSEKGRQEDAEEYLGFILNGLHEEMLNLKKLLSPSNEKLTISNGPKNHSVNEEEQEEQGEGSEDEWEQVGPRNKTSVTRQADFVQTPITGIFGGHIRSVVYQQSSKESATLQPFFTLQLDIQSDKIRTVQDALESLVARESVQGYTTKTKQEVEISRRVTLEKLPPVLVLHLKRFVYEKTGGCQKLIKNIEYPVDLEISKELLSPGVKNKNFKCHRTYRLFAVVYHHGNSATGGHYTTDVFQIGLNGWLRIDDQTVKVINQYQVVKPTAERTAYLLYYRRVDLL", "log2 ratio of Biotin-Ahx-Ub-VS probe labelling": "-0.166 (inactive)"}, {"target": "OTUD4 (UniProt Q01804)", "log2 ratio of Biotin-Ahx-Ub-VS probe labelling": "-0.695 (inactive)"}, {"target": "MINDY4 (UniProt Q4G0A6)", "sequence (Q4G0A6 whole entry)": "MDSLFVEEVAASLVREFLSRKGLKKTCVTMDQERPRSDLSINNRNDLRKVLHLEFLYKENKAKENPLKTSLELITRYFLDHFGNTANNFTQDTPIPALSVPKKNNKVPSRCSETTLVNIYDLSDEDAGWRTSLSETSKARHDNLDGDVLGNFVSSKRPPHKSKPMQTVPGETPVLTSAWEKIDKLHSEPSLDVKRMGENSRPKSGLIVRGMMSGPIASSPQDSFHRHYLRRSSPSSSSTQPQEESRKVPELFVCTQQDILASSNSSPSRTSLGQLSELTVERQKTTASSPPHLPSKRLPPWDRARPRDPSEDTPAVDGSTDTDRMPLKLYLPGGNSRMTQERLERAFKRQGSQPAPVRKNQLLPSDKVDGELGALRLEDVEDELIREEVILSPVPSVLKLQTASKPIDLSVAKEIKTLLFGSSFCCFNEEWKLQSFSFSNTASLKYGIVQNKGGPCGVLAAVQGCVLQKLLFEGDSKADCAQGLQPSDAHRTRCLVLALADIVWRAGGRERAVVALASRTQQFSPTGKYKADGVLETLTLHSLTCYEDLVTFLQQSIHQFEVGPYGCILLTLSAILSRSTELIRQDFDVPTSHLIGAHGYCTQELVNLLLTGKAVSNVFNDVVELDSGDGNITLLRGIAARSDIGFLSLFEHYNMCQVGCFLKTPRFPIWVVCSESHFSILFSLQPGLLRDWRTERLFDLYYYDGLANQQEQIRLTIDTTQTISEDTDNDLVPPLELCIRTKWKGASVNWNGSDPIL", "log2 ratio of Biotin-Ahx-Ub-VS probe labelling": "0.0365 (inactive)"}, {"target": "USP22 (UniProt Q9UPT9)", "sequence (Q9UPT9 whole entry)": "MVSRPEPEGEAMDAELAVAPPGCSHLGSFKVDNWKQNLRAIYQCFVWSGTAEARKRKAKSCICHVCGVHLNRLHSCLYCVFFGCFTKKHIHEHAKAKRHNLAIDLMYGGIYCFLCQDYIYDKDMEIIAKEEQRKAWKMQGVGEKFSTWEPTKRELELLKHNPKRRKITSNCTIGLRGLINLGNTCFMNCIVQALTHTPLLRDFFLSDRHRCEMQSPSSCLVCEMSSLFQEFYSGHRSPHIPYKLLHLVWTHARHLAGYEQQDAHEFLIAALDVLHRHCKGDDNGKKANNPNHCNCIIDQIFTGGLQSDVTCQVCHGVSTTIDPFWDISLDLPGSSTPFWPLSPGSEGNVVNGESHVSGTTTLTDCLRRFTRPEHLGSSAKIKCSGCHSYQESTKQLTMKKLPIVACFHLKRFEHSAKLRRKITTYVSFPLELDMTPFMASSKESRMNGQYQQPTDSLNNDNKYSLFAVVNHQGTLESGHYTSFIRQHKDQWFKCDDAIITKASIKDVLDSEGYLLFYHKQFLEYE", "log2 ratio of Biotin-Ahx-Ub-VS probe labelling": "0.0108 (inactive)"}, {"target": "YOD1 (UniProt Q5VVQ6)", "log2 ratio of Biotin-Ahx-Ub-VS probe labelling": "-0.198 (inactive)"}, {"target": "UniProt Q5T2D3", "log2 ratio of Biotin-Ahx-Ub-VS probe labelling": "-0.17 (inactive)"}, {"target": "EIF3H (UniProt O15372)", "log2 ratio of Biotin-Ahx-Ub-VS probe labelling": "-0.189 (inactive)"}, {"target": "OTUD7B (UniProt Q6GQQ9)", "log2 ratio of Biotin-Ahx-Ub-VS probe labelling": "-4.49 (active)"}, {"target": "OTUB1 (UniProt Q96FW1)", "log2 ratio of Biotin-Ahx-Ub-VS probe labelling": "0.196 (inactive)"}, {"target": "PRPF8 (UniProt Q6P2Q9)", "log2 ratio of Biotin-Ahx-Ub-VS probe labelling": "0.0584 (inactive)"}, {"target": "PSMD7 (UniProt P51665)", "sequence (P51665 whole entry)": "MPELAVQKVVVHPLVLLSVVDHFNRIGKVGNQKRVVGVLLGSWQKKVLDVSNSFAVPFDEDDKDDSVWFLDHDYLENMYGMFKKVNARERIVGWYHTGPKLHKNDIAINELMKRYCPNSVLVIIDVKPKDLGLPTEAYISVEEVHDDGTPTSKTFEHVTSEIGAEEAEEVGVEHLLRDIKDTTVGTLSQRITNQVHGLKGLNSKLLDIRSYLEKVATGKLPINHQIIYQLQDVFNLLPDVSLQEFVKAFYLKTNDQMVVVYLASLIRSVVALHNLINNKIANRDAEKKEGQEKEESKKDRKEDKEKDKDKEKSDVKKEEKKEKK", "log2 ratio of Biotin-Ahx-Ub-VS probe labelling": "-0.579 (inactive)"}, {"target": "USP39 (UniProt Q53GS9)", "log2 ratio of Biotin-Ahx-Ub-VS probe labelling": "-0.0158 (inactive)"}, {"target": "USP36 (UniProt Q9P275)", "log2 ratio of Biotin-Ahx-Ub-VS probe labelling": "-0.243 (inactive)"}, {"target": "USP25 (UniProt Q9UHP3)", "sequence (Q9UHP3 whole entry)": "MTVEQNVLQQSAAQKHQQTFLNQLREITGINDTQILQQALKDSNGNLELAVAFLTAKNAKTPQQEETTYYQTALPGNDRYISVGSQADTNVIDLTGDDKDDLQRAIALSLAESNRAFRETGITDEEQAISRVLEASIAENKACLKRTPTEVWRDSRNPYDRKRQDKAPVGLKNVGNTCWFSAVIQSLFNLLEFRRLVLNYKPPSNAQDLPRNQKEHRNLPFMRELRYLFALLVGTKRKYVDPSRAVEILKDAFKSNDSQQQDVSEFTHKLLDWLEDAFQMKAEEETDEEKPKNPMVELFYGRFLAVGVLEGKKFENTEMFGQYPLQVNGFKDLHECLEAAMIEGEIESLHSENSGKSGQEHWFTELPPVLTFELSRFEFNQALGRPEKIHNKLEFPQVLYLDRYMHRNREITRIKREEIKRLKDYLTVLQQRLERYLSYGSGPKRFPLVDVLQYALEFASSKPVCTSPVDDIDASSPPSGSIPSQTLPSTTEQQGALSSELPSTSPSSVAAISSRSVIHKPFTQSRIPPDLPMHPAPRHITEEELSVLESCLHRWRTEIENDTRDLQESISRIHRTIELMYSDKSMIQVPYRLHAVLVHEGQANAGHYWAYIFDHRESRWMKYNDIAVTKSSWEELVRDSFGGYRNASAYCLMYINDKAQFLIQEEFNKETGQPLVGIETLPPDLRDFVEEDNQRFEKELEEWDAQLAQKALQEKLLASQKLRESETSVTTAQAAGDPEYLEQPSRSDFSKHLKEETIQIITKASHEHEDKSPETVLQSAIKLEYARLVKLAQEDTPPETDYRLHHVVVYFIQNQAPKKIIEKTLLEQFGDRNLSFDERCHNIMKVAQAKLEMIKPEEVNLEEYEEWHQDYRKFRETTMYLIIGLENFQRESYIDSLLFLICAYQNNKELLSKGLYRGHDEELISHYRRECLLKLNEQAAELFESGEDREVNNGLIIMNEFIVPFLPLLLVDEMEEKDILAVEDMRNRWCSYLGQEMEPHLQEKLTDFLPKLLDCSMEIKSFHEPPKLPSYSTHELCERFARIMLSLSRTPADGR", "log2 ratio of Biotin-Ahx-Ub-VS probe labelling": "0.472 (inactive)"}, {"target": "EIF3F (UniProt O00303)", "sequence (O00303 whole entry)": "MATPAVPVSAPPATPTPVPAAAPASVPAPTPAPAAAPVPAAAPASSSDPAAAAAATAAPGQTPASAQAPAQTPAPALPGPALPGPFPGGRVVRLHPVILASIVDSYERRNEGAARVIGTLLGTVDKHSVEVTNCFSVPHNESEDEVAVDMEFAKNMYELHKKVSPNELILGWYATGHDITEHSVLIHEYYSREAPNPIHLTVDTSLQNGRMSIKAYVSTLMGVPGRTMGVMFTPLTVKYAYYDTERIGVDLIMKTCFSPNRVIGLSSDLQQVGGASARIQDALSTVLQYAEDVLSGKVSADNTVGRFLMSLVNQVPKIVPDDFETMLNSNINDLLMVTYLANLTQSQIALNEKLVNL", "log2 ratio of Biotin-Ahx-Ub-VS probe labelling": "-0.0817 (inactive)"}, {"target": "UCHL1 (UniProt P09936)", "sequence (P09936 whole entry, looked up)": "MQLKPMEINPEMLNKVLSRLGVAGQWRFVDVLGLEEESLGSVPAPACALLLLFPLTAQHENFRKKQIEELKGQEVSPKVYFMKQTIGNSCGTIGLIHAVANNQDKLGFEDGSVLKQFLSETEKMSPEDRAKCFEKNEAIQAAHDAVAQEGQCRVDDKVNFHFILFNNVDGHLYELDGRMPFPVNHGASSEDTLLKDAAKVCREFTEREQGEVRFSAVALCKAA", "log2 ratio of Biotin-Ahx-Ub-VS probe labelling": "-0.248 (inactive)"}, {"target": "USP12 (UniProt O75317)", "sequence (O75317 whole entry)": "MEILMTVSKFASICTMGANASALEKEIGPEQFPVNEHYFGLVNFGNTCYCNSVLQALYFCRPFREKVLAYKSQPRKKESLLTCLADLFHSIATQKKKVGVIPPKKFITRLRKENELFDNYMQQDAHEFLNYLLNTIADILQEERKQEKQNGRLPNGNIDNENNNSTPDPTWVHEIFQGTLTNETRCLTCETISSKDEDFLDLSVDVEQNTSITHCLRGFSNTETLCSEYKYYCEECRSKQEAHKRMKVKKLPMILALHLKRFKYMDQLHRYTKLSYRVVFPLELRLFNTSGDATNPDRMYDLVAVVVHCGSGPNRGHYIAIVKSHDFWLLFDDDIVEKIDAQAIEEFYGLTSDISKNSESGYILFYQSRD", "log2 ratio of Biotin-Ahx-Ub-VS probe labelling": "-0.0752 (inactive)"}, {"target": "USP8 (UniProt P40818)", "log2 ratio of Biotin-Ahx-Ub-VS probe labelling": "-0.266 (inactive)"}, {"target": "UCHL5 (UniProt Q9Y5K5)", "sequence (Q9Y5K5 whole entry)": "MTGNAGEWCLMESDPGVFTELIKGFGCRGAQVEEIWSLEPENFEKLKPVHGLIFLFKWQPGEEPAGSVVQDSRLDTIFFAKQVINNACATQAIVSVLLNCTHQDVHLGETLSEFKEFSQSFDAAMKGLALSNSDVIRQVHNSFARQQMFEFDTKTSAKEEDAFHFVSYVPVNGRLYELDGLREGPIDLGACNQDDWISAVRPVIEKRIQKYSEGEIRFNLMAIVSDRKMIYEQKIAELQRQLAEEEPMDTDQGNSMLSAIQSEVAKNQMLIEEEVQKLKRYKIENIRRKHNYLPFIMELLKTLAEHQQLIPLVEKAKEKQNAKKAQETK", "log2 ratio of Biotin-Ahx-Ub-VS probe labelling": "-0.2 (inactive)"}, {"target": "UCHL3 (UniProt P15374)", "sequence (P15374 whole entry)": "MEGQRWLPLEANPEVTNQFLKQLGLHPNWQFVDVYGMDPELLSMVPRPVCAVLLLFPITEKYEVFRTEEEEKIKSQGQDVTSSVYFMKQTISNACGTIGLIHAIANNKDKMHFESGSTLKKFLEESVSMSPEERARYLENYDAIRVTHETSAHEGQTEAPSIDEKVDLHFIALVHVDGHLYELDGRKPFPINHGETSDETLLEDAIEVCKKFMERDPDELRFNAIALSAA", "log2 ratio of Biotin-Ahx-Ub-VS probe labelling": "-0.332 (inactive)"}]}, {"compound": "OC1CN(Cc2sccc12)C(=O)CCl", "assay": "log2 ratio of Biotin-Ahx-Ub-VS probe labelling (compound/DMSO); higher = less target engagement, active = hit call of the paper (q ≤ 0.05, log2 ratio ≤ -1)", "conditions": "compound concentration: 200uM; treatment time: 3 h", "protocol": "as §1", "values": [{"target": "USP10 (UniProt Q14694)", "log2 ratio of Biotin-Ahx-Ub-VS probe labelling": "-0.00161 (inactive)"}, {"target": "OTUD4 (UniProt Q01804)", "log2 ratio of Biotin-Ahx-Ub-VS probe labelling": "-1.48 (active)"}, {"target": "MINDY4 (UniProt Q4G0A6)", "log2 ratio of Biotin-Ahx-Ub-VS probe labelling": "0.686 (inactive)"}, {"target": "USP22 (UniProt Q9UPT9)", "log2 ratio of Biotin-Ahx-Ub-VS probe labelling": "-0.267 (inactive)"}, {"target": "YOD1 (UniProt Q5VVQ6)", "log2 ratio of Biotin-Ahx-Ub-VS probe labelling": "-0.139 (inactive)"}, {"target": "UniProt Q5T2D3", "log2 ratio of Biotin-Ahx-Ub-VS probe labelling": "-0.0768 (inactive)"}, {"target": "EIF3H (UniProt O15372)", "log2 ratio of Biotin-Ahx-Ub-VS probe labelling": "-0.0524 (inactive)"}, {"target": "OTUD7B (UniProt Q6GQQ9)", "log2 ratio of Biotin-Ahx-Ub-VS probe labelling": "-5.43 (active)"}, {"target": "OTUB1 (UniProt Q96FW1)", "log2 ratio of Biotin-Ahx-Ub-VS probe labelling": "-0.0449 (inactive)"}, {"target": "PRPF8 (UniProt Q6P2Q9)", "log2 ratio of Biotin-Ahx-Ub-VS probe labelling": "0.0922 (inactive)"}, {"target": "PSMD7 (UniProt P51665)", "log2 ratio of Biotin-Ahx-Ub-VS probe labelling": "0.371 (inactive)"}, {"target": "USP39 (UniProt Q53GS9)", "log2 ratio of Biotin-Ahx-Ub-VS probe labelling": "0.0541 (inactive)"}, {"target": "USP36 (UniProt Q9P275)", "log2 ratio of Biotin-Ahx-Ub-VS probe labelling": "-0.0665 (inactive)"}, {"target": "USP25 (UniProt Q9UHP3)", "log2 ratio of Biotin-Ahx-Ub-VS probe labelling": "0.301 (inactive)"}, {"target": "EIF3F (UniProt O00303)", "log2 ratio of Biotin-Ahx-Ub-VS probe labelling": "0.103 (inactive)"}, {"target": "UCHL1 (UniProt P09936)", "log2 ratio of Biotin-Ahx-Ub-VS probe labelling": "-0.0486 (inactive)"}, {"target": "USP12 (UniProt O75317)", "log2 ratio of Biotin-Ahx-Ub-VS probe labelling": "-0.294 (inactive)"}, {"target": "USP8 (UniProt P40818)", "log2 ratio of Biotin-Ahx-Ub-VS probe labelling": "-0.144 (inactive)"}, {"target": "UCHL5 (UniProt Q9Y5K5)", "log2 ratio of Biotin-Ahx-Ub-VS probe labelling": "-0.0949 (inactive)"}, {"target": "UCHL3 (UniProt P15374)", "log2 ratio of Biotin-Ahx-Ub-VS probe labelling": "-0.337 (inactive)"}]}]}
